The record followed here is PubChem BioAssay AID686979 (National Center for Advancing Translational Sciences (NCATS), 2013).

Each structure is given as a SMILES string. The campaign covered roughly 420,000 compounds. About 50,000 (12%) were called active. Inconclusive results (about 26%) are left out. Calls follow the shape of the dose curve; as a rule, active = well fitted inhibition curve with a large enough effect; inconclusive = small, poorly fitted or top-dose-only effect; inactive = flat fitted curve, though single readings scatter. Shown is part of a subset that was picked to be rich in actives. Entries that show only a call come without a potency.
Potency is read from the fitted curve at half-maximal effect.

The nature of this experiment: qHTS for Inhibitors of human tyrosyl-DNA phosphodiesterase 1 (TDP1): qHTS in cells in presence of CPT. Also: nearly all actives have a fitted effect of over 55% in size. Particulars: chicken DT40 Tdp1-/-;hTDP1 cells + 20 nM CPT, ATP luminescence, 48 h; series mostly up to 46.2 µM. The method, boiled down:
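Cell growth measured by CellTiter-Glo luminescence after a minimum 48 h, 37 C compound exposure with 20 nM CPT in Tdp1-knockout DT40 cells stably expressing hTDP1, seeded 400/well; qHTS titration format.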
Background: qHTS replaces the single test concentration by a dilution series.
Take `O=C1c2ccccc2C(=O)N1CCCCCCN1C(=O)c2ccccc2C1=O`: the Potency entry was “inactive”. On the same count and under the same terms, then `CC1CCCC(NC(=O)COC(=O)c2ccccc2C(=O)N(C)C2CCCCC2)C1C` (configuration not stated), with 23.1 µM (active); and `Nc1ncnc2c1cnn2C1CC(O)C(CO)O1` (configuration not stated), with “inactive”; and `COc1ccc(S(=O)(=O)Nc2ccc3oc(C)c(C(C)=O)c3c2)cc1`, with 3.26 µM (active). Same read-out and setting: the same measure for `COC(=O)c1sccc1NC(=O)c1ccc(Cl)cc1`: “inactive”; for `CCCCn1c(N)c(N(CC(C)C)C(=O)CN(C)S(=O)(=O)c2ccc(F)cc2)c(=O)[nH]c1=O`: “inactive”. On the same count and under the same terms, then `CC1(C)S[C@@H]2[C@H](NC(=O)COc3ccccc3)C(=O)N2C1C(=O)OCc1ccccc1` (some centres not stated), with “inactive”. Take `CN1CCN(S(=O)(=O)c2cccc(C(=O)Nc3cccc(S(N)(=O)=O)c3)c2)CC1`: the Potency result was “inactive”. As to `Cc1ccc2c(C)c(C(=O)N(C)Cc3ccncn3)oc2c1C`, the Potency result was “inactive”. In the case of `CC(=O)NCC(=O)N1CCCC(C(=O)c2ccc3c4c(cccc24)CC3)C1` (configuration not stated), the Potency entry is “inactive”.

For the compound `COc1ccc(CNC(=O)C2CCN(C(=O)c3ccco3)CC2)cc1`, the Potency result is “inactive”. Same read-out and setting: then `CCn1ccnc1CN(C)C(=O)c1cc(COc2ccc(Cl)cc2OC)on1`, with “inactive”. The same measure, in the same setting: the same measure for `COc1ccc(NC(=S)N2CCCC(CO)C2)c(OC)c1` (configuration not stated): “inactive”. Same read-out and setting: then `COc1ccc(CNc2c(CO)cnc3c2cnn3C)cc1`, with 8.2 µM (active); and `Cc1cc(C)c2oc(C(=O)Nc3ccc(S(=O)(=O)Nc4nccc(C)n4)cc3)cc(=O)c2c1`, with “inactive”; and `CCCCN1C(=O)c2ccc(C(=O)Nc3ccc(S(=O)(=O)N(C)C)cc3)cc2C1=O`, with “inactive”.

Consider `COc1ccc(S(=O)(=O)N2C[C@H]3CON(C)[C@H]3C[C@H]2c2cccc(Br)c2)cc1`, for which the Potency result is “inactive”. The same measure, in the same setting: the same measure for `COc1ccc(N2CCN(c3cc(C)nc4nncn34)CC2)cc1`: 13 µM (active); for `CCOc1ccc(C(C(=O)NCCOC)N(CCOC)C(=O)CCC(=O)Nc2ccccn2)cc1` (configuration not stated): “inactive”. Turning to `CN1CCC[C@@H]1CCO[C@](C)(c1ccccc1)c1ccc(Cl)cc1`, the Potency is 21.1 µM (active). With `NC(=S)N/N=C/c1ccc([N+](=O)[O-])cc1`, the Potency result was “inactive”. With `Nc1ncc(S(=O)(=O)Nc2ccc(OC(F)(F)F)cc2)cn1`, the Potency entry was “inactive”.

Regarding `O=C(CCS(=O)(=O)c1ccccc1)N(Cc1cccnc1)c1nc2c(F)cccc2s1`, the Potency is 3.66 µM (active). Regarding `CCc1ccccc1OCC(=O)Nc1nnc(C2CC2)s1`, the Potency result is “inactive”. On the same count and under the same terms, the same measure for `Cc1ccc(C(=O)N/C(=C\c2cn(C)c3ccccc23)C(=O)N2CCN(C)CC2)cc1`: “inactive”; for `O=C(NNC(=S)NCc1ccco1)C(c1ccccc1)c1ccccc1`: “inactive”; for `O=C(CNCc1ccc(Cl)cc1)Nc1cccc(C(=O)O)c1`: “inactive”. As for `Cc1cc(C)c(NC(=O)CSc2nc3nccnc3c(=O)n2CCc2c[nH]c3ccccc23)c(C)c1`, the Potency result is “inactive”.

For the compound `CCn1c(N)c(Br)c(=O)[nH]c1=O`, the Potency entry was “inactive”. Take `CC1(NC(=O)CCS(=O)(=O)c2ccc(Cl)cc2)CCS(=O)(=O)C1` (configuration not stated): the Potency result was “inactive”. Same read-out and setting: then `O=C(CSc1nc2ccccc2c(=O)n1CCCO)N1CCc2ccccc21`, with “inactive”; and `Cc1cccc(OCCC(=O)Nc2ccccc2C(N)=O)c1`, with 9.2 µM (active). The same measure, in the same setting: then `Nc1ccc(/C=C/c2ccnc3ccccc23)c([N+](=O)[O-])c1`, with 11.2 µM (active); and `CCOC1=C2CN(S(=O)(=O)c3ccc(C)cc3)[C@H](c3cccs3)C[C@H]2[C@H]2C(=O)N(c3ccccc3)C(=O)[C@H]2C1`, with “inactive”. Turning to `C/C=C(\C)C(=O)O[C@H]1CC(C)=C2C(=O)C=C(C)C2[C@@H]2OC(=O)[C@@](C)(OC(=O)C=C(C)C)C21` (some centres not stated), the activity change, negative = growth inhibition is -19.3% [at 9.04 µM] (inactive).

In the case of `CC(=O)Nc1ccc(NC(=O)COc2ccc(-c3ccccc3)cc2)cc1`, the Potency entry was “inactive”. The same measure, in the same setting: then `O=C(Nn1cnnc1)c1ccc([N+](=O)[O-])cc1`, with “inactive”; and `COc1cc2c(cc1OC)CN(C(=O)c1cc(S(=O)(=O)N3CCCCC3)ccc1Cl)CC2`, with 20.6 µM (active). As to `O=C(Nc1ccccc1Cl)NC1(C(=O)N2CCOCC2)CCCCC1`, the Potency entry is “inactive”. With `O=C(Cn1ncc2c3ccccc3n(Cc3ccccc3)c2c1=O)NCc1ccccn1`, the Potency entry is “inactive”. As to `CCCC(=O)N1CCC1(C)C(=O)NS(=O)(=O)c1ccc(Cl)cc1` (configuration not stated), the Potency entry is “inactive”. On the same count and under the same terms, then `COC(=O)CNS(=O)(=O)c1ccc(Cc2ccc(S(=O)(=O)NCC(=O)OC)cc2)cc1`, with “inactive”; and `COc1ccc(CCNC(=O)CCCn2c(=O)c3ccccc3n(Cc3ccc(F)cc3Cl)c2=O)cc1OC`, with “inactive”. Same read-out and setting: then `CC1(C)C=C2[C@H]3CC[C@@H]4[C@@]5(C)CCC(=O)C(C)(C)[C@@H]5CC[C@@]4(C)[C@]3(C)CC[C@@]2(C(=O)O)CC1`, with 5.17 µM (active). Take `CCc1noc(C)c1C(=O)NCCN1Cc2cc(OC)ccc2OC(CC)C1` (configuration not stated): the activity change, negative = growth inhibition was -8.71% [at 9.04 µM] (inactive).

On to `OCC[C@H]1C[C@H](O)[C@@H](O)[C@]2(CCc3ccccc3O2)O1`, for which the Potency entry was “inactive”. Same read-out and setting: then `CCc1ccccc1NC(=O)Cc1cn(C)c2ccccc12`, with “inactive”; and `Cn1c(SCC(=O)N2CCCC2)nnc1-c1ccc2c(c1)OCO2`, with “inactive”; and `CCOC(=O)CNC(=O)c1cc2c(=O)n3cccc(C)c3nc2s1`, with “inactive”. On the same count and under the same terms, then `O=C(COc1ccccc1F)Nc1nc(-c2ccccn2)cs1`, with 5.17 µM (active); and `COCCNC(=O)CCCN1C(=O)c2ccccc2Sc2ncccc21`, with “inactive”; and `CS(=O)(=O)N1CCc2nc(-c3ccccc3)sc2C1`, with “inactive”. On the same count and under the same terms, the same measure for `Cc1ccc(S(=O)(=O)N(C)C)cc1NC(=O)c1n[nH]c(=O)c2ccccc12`: 18.4 µM (active); for `Cc1cc(C)cc(NC(=O)COC(=O)c2cc(C)oc2C)c1`: “inactive”. Take `COc1ccccc1Cc1nc(-c2ccc(C)cc2)no1`: the Potency entry is “inactive”. Take `CCCc1nc(N2CCN(C)CC2)c2sc(=S)n(-c3ccccc3)c2n1`: the Potency was 18.4 µM (active). Consider `COc1ccc([N+](=O)[O-])cc1N(CC(O)CN(CC(C)C)CC(C)C)S(=O)(=O)c1ccc(C)cc1` (configuration not stated), for which the Potency was 25.9 µM (active). Same read-out and setting: then `COc1ccc(-c2noc(CSc3nnc(-c4ccccc4)n3-c3ccc(F)cc3)n2)c(OC)c1`, with 11.6 µM (active).

`N#Cc1cccc(CN2CCC(=O)N([C@H](CO)c3ccccc3)CC2)c1`: the Potency result is “inactive”.

With `C[C@@H]1CN([C@@H](C)CO)C(=O)c2cc(Br)cnc2O[C@@H]1CN(C)C(=O)C1CCCCC1`, the Potency result is “inactive”. On the same count and under the same terms, then `CCC(C)(C)NC(=O)CN(C(=O)CCC(=O)Nc1cc(C)ccn1)c1ccc2c(c1)OCCO2`, with “inactive”. The same measure, in the same setting: the same measure for `O=C(CC1Oc2ccc(Cl)cc2NC1=O)NCc1ccccc1` (configuration not stated): “inactive”. Still for that read-out and setting: then `CCN1/C(=C/C(=S)Nc2ccccc2)Sc2ccccc21`, with “inactive”. For the compound `C[C@@H](C(=O)Nc1ccc2ccccc2c1)[C@@H]1C[C@@]1(C)[C@@H](NC(=O)c1cccnc1)c1ccccc1`, the Potency result is “inactive”. For the compound `CC1CCN(C(=O)c2ccc3c(c2)NC(=O)CN3)CC1`, the Potency result is “inactive”. Still for that read-out and setting: the same measure for `COc1ccc([C@@H]2[C@@H]3C(=O)N(C(C)(C)C)C(=O)[C@@H]3[C@]3(Cc4ccccc4)C(=O)N(c4cccc(Br)c4)C(=O)N23)cc1`: “inactive”; for `O=C(CSc1nnc(-c2ccncc2)o1)Nc1cccc(Cl)c1`: “inactive”. The same measure, in the same setting: the same measure for `COc1ccc(NC(=O)CC2SC(N3CCCCC3)=NC2=O)cc1OC` (configuration not stated): “inactive”. `COc1cccc(CCNC(=O)COc2cccc3c2OC(C)(C)C3)c1`: the Potency entry was “inactive”. Still for that read-out and setting: the same measure for `COCC1CCN(C(=O)C2CCC(=O)N(Cc3cccc(C(F)(F)F)c3)C2)CC1` (configuration not stated): “inactive”. On the same count and under the same terms, then `O=C(O)CCN(Cc1ccccc1)S(=O)(=O)c1c(Cl)cccc1Cl`, with “inactive”; and `Cc1cccc(N2CCN(C(=O)c3cc4c(=O)[nH]c5ccccc5c4n3C)CC2)c1C`, with 18.4 µM (active); and `Cc1cc(O)c(Sc2ccccc2)c(=O)o1`, with “inactive”. Still for that read-out and setting: the same measure for `COc1ccc(OCc2cccc(C(=O)N3CCCC3)c2)cc1`: “inactive”. `COc1ccccc1CNC(=O)Cn1cc2c(n1)CCCC2`: the Potency result is “inactive”. On the same count and under the same terms, then `O=C(Nc1ccc(Cl)c(C(F)(F)F)c1)C1Cc2c(-c3ccccc3Oc3ccccc3)ccnc2O1` (configuration not stated), with 18.4 µM (active); and `COC(=O)c1ccc(-c2nc3cc(NC(C)=O)ccc3o2)cc1`, with “inactive”. Same read-out and setting: then `O=C(O)c1ccccc1Cc1ccc(F)c2ccccc12`, with “inactive”; and `CC(C)(C)n1nc2c(c1NC(=O)c1cc3ccccc3o1)CSC2`, with “inactive”; and `COc1ccc(OCCn2ccnc2C)cc1`, with “inactive”. Still for that read-out and setting: the same measure for `CCOc1ccc(N/C=C/C(=O)c2ccccc2)cc1`: “inactive”; for `Cn1c(-c2ccco2)nc2cc3ccccc3cc21`: 11.6 µM (active). `CC(c1ccccn1)N(CCN(C)C)C(=S)Nc1ccccc1F` (configuration not stated): the Potency result is “inactive”. For `O=C(NCc1ccco1)c1ccc(CS(=O)(=O)Cc2ccc(F)cc2)o1`, the Potency entry was “inactive”. On the same count and under the same terms, then `CCn1cc(CCC(=O)NCc2ccc(F)cc2)c2ccccc21`, with 16.4 µM (active). Still for that read-out and setting: then `CCCCNC(=O)C1CCC(=O)N1CCc1ccccc1` (configuration not stated), with “inactive”; and `CC(OC(=O)CN1C(=O)c2ccccc2C1=O)C(=O)c1ccccc1` (configuration not stated), with “inactive”. Same read-out and setting: then `CCOC(=O)CSc1nc(C)cc2c1C(=O)OC2`, with “inactive”.

In the case of `CC(C)c1ccc(NC(=O)Cn2nnc(C(=O)NCCc3ccccc3)c2N)cc1`, the Potency entry was “inactive”.

With `O=C(Cn1nnc2ccccc2c1=O)Nc1cc(C(F)(F)F)ccc1N1CCOCC1`, the Potency entry was “inactive”.

As to `OCc1ccc(OCCCOc2cccc3cccnc23)cc1`, the Potency entry was “inactive”. Still for that read-out and setting: the same measure for `COC(=O)C1=C(NC(=O)C(C)(C)C)CCS1`: “inactive”. As for `CCc1ccc(NC(=O)Cn2nnc(C(=O)NCc3ccc(OC)cc3)c2N)cc1`, the Potency result is “inactive”. Same read-out and setting: then `COc1ccc(CN2CC[C@H]3C=CC[C@@H](C(=O)N4CCOCC4)[C@H]3C2=O)cc1OC`, with “inactive”; and `Cc1ccc(CCC(=O)Nc2ncc(Cc3cc(Cl)ccc3Cl)s2)o1`, with 0.731 µM (active). Same read-out and setting: the same measure for `O=C(N/N=C/c1coc2ccccc2c1=O)c1cc2ccccc2o1`: “inactive”. Same read-out and setting: the same measure for `CSc1nc(-c2ccccc2Cl)nc2c1Cc1c(CO)cnc(C)c1O2`: 14.6 µM (active).
